In ChEMBL document CHEMBL1961873, “Compounds: GSK PKIS; Assays: Nanosyn kinase panel” (2012):

Key:
[1] = biological target: Mast/stem cell growth factor receptor Kit (Homo sapiens) (UniProt P10721); conditions: at 1 µM
[2] = test system: Mast/stem cell growth factor receptor Kit (Homo sapiens), P10721 [D816V]; conditions: at 0.1 µM
[3] = test system: Mast/stem cell growth factor receptor Kit (Homo sapiens), P10721 [D816V]; conditions: at 1 µM
[4] = test system: Mast/stem cell growth factor receptor Kit (Homo sapiens), P10721 [T670I]; conditions: at 0.1 µM
Chain of Mast/stem cell growth factor receptor Kit (Homo sapiens), P10721 [T670I] (P10721 whole entry T670I): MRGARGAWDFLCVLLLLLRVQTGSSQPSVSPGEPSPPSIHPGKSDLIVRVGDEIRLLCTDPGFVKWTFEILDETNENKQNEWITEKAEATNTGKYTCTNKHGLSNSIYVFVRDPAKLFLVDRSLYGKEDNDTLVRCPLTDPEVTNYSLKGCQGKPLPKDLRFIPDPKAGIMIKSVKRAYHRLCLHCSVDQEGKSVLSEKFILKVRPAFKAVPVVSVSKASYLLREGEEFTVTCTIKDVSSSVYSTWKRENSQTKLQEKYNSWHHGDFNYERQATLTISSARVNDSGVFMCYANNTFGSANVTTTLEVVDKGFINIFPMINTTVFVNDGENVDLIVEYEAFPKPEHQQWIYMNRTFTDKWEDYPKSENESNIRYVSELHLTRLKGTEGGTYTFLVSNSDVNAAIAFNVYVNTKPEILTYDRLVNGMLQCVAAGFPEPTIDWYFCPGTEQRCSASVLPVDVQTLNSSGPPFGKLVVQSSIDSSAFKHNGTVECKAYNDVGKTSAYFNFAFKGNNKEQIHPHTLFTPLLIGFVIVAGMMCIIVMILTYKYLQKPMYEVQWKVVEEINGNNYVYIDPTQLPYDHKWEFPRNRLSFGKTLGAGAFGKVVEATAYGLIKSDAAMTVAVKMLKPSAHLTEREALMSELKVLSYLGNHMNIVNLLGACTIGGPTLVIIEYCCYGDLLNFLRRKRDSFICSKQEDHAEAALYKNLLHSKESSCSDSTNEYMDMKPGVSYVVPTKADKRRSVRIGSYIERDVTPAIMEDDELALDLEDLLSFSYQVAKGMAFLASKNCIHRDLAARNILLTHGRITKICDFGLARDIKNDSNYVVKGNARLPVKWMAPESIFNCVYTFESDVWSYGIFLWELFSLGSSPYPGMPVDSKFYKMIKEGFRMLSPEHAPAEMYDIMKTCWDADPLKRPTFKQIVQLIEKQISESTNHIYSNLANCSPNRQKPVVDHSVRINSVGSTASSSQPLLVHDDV

[5] = test system: Mast/stem cell growth factor receptor Kit (Homo sapiens), P10721 [T670I]; conditions: at 1 µM
[6] = test system: Mast/stem cell growth factor receptor Kit (Homo sapiens), P10721 [V560G]; conditions: at 0.1 µM
Chain of Mast/stem cell growth factor receptor Kit (Homo sapiens), P10721 [V560G] (P10721 whole entry V560G): as the sequence (P10721 whole entry T670I) above, with V560G, I670T counted along it

[7] = test system: Mast/stem cell growth factor receptor Kit (Homo sapiens), P10721 [V560G]; conditions: at 1 µM
[8] = biological target: Tyrosine-protein kinase Lck (Homo sapiens) (UniProt P06239); conditions: at 0.1 µM
Chain of Tyrosine-protein kinase Lck (Homo sapiens) (P06239 2-509 limits assumed): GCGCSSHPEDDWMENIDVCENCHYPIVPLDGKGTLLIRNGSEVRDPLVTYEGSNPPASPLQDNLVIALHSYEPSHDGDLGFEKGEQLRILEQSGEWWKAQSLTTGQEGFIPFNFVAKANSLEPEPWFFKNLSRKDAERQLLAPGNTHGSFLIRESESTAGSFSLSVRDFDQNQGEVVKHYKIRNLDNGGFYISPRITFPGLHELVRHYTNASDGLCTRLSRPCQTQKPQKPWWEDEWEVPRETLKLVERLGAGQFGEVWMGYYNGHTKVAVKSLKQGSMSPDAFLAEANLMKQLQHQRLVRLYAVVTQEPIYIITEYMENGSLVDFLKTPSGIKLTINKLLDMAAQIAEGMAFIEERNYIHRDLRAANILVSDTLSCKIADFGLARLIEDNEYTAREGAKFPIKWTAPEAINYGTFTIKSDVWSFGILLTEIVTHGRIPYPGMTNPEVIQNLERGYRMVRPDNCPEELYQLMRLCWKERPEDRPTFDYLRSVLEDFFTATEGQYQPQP

[9] = biological target: Tyrosine-protein kinase Lck (Homo sapiens) (UniProt P06239); conditions: at 1 µM
[10] = biological target: Leukocyte tyrosine kinase receptor (Homo sapiens) (UniProt P29376); conditions: at 0.1 µM
Chain of Leukocyte tyrosine kinase receptor (Homo sapiens) (P29376 whole entry): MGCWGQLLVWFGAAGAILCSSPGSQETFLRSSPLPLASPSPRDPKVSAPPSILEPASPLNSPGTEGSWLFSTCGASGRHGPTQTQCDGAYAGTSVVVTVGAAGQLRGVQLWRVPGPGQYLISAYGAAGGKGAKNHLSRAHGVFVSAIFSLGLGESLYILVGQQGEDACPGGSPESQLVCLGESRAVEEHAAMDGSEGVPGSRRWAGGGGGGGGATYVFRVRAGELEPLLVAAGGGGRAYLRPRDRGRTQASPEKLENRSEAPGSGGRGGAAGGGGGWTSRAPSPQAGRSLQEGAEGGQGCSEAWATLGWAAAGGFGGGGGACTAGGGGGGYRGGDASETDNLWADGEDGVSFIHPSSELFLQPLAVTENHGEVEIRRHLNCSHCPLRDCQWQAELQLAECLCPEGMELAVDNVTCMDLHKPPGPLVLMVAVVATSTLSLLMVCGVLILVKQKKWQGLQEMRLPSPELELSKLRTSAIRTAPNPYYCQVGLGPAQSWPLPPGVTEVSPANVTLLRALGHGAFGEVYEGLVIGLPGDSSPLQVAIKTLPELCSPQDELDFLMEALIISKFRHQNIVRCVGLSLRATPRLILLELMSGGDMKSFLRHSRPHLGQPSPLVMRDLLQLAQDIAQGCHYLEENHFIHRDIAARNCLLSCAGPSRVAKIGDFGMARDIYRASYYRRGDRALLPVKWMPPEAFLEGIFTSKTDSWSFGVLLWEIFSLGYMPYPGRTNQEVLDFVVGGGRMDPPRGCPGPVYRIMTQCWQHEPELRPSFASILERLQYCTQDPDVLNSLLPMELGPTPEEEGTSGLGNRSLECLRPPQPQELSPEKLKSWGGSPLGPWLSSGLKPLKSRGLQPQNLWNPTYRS

Chain of Mast/stem cell growth factor receptor Kit (Homo sapiens) (P10721 whole entry): as the sequence (P10721 whole entry T670I) above, with I670T counted along it
Chain of Mast/stem cell growth factor receptor Kit (Homo sapiens), P10721 [D816V] (P10721 whole entry D816V): as the sequence (P10721 whole entry T670I) above, with I670T, D816V counted along it

O=C(O[C@H]1CN[C@H](C#Cc2cc3ncnc(Nc4ccc(Cc5ccccc5)cc4)c3s2)C1)N1CCOCC1
inhibition [1]: 3.44%
inhibition [2]: 8.25%
inhibition [3]: 1.8%
inhibition [4]: 1.94%
inhibition [5]: 0.93%
inhibition [6]: -0.42%
inhibition [7]: -0.08%
inhibition [8]: 2.19%
inhibition [9]: 8.13%
inhibition [10]: 1.17%

COc1cccc(-c2c[nH]c3c(N/N=C/c4ccncc4)ncnc23)c1
inhibition [1]: 88%
inhibition [2]: 8.75%
inhibition [3]: 38.7%
inhibition [4]: 7.21%
inhibition [5]: 51.1%
inhibition [6]: 4.19%
inhibition [7]: 19.6%
inhibition [8]: 35.1%
inhibition [9]: 82%
inhibition [10]: 3.15%

O=C(Nc1n[nH]c2cc(-c3ccc(F)cc3)ccc12)C1CC1
inhibition [1]: 5.1%
inhibition [2]: 3.06%
inhibition [3]: 5.66%
inhibition [4]: 3.36%
inhibition [5]: 4.92%
inhibition [6]: -2.61%
inhibition [7]: 0.08%
inhibition [8]: 1.9%
inhibition [9]: 7.59%
inhibition [10]: 2.47%

CCn1c(-c2nonc2N)nc2c(C#CC(C)(C)O)ncc(OC3CCNCC3)c21
inhibition [1]: 3.87%
inhibition [2]: 4.97%
inhibition [3]: 6.05%
inhibition [4]: 1.16%
inhibition [5]: -0.54%
inhibition [6]: -0.47%
inhibition [7]: 0.39%
inhibition [8]: 2.33%
inhibition [9]: 4.05%
inhibition [10]: 1.83%

Cc1cccc(Nc2ncc(-c3ccccc3)o2)c1
inhibition [1]: 89%
inhibition [2]: 1.52%
inhibition [3]: -0.48%
inhibition [4]: 4.58%
inhibition [5]: 48%
inhibition [6]: 6.79%
inhibition [7]: 53%
inhibition [8]: 3.23%
inhibition [9]: 5.7%
inhibition [10]: 3.02%

Cc1ccc(O)cc1Nc1ccnc2cc(-c3ccccn3)ccc12
inhibition [1]: 43.1%
inhibition [2]: 23.5%
inhibition [3]: 73.7%
inhibition [4]: 4.94%
inhibition [5]: 3.09%
inhibition [6]: 3.25%
inhibition [7]: 41.2%
inhibition [8]: 33.6%
inhibition [9]: 76.6%
inhibition [10]: 10.9%

CS(=O)(=O)CCNCc1coc(-c2ccc3ncnc(Nc4ccc(OCc5ccccc5)cc4)c3c2)c1
inhibition [1]: 8.33%
inhibition [2]: 0.03%
inhibition [3]: 1.72%
inhibition [4]: 2.17%
inhibition [5]: 3.24%
inhibition [6]: 0.76%
inhibition [7]: 2.94%
inhibition [8]: 3.8%
inhibition [9]: 14.4%
inhibition [10]: 4.91%

COC(=O)Nc1nc2ccc(Oc3ccc(NC(=O)Nc4cccc(Cl)c4)cc3)cc2[nH]1
inhibition [1]: 90.8%
inhibition [2]: -0.72%
inhibition [3]: -1.6%
inhibition [4]: 22.5%
inhibition [5]: 57.1%
inhibition [6]: 69.5%
inhibition [7]: 91.2%
inhibition [8]: 2.47%
inhibition [9]: 9.47%
inhibition [10]: 2.31%

CN1CCC(n2cnc(-c3ccc(F)cc3)c2-c2ccnc(N)n2)CC1
inhibition [1]: 9.51%
inhibition [2]: 5.49%
inhibition [3]: 7.78%
inhibition [4]: 4.69%
inhibition [5]: 3.03%
inhibition [6]: -0.68%
inhibition [7]: 3.94%
inhibition [8]: 2.45%
inhibition [9]: 13.7%
inhibition [10]: 2.54%

FC(F)(F)c1cccc(-c2nn3ncccc3c2-c2ccnc(Nc3ccc4c(c3)OCCO4)n2)c1
inhibition [1]: 24.6%
inhibition [2]: 1.11%
inhibition [3]: 1.8%
inhibition [4]: 0.93%
inhibition [5]: 3.06%
inhibition [6]: -1%
inhibition [7]: 5.35%
inhibition [8]: 9.37%
inhibition [9]: 45.8%
inhibition [10]: 2.06%

COc1cc(/C=N/Nc2ncnc3[nH]ncc23)ccc1O
inhibition [1]: 49.4%
inhibition [2]: 8.85%
inhibition [3]: 12.9%
inhibition [4]: 0.9%
inhibition [5]: 7.67%
inhibition [6]: 1.4%
inhibition [7]: 6.17%
inhibition [8]: 12.5%
inhibition [9]: 54.7%
inhibition [10]: 4.08%

Nc1ncc(-c2cccc(S(N)(=O)=O)c2)c2scc(-c3ccc(F)c(Cl)c3)c12
inhibition [1]: 98.1%
inhibition [2]: -0.67%
inhibition [3]: 5.44%
inhibition [4]: 3.88%
inhibition [5]: 5.82%
inhibition [6]: 3.89%
inhibition [7]: 50.5%
inhibition [8]: 12.9%
inhibition [9]: 52.4%
inhibition [10]: 10.7%

Cc1ccc2c(-c3ccnc(Nc4ccccc4)n3)c(-c3ccc(F)cc3)nn2n1
inhibition [1]: 75.7%
inhibition [2]: 1.56%
inhibition [3]: -0.04%
inhibition [4]: 0.33%
inhibition [5]: 3.98%
inhibition [6]: 1.13%
inhibition [7]: 27.9%
inhibition [8]: 15.8%
inhibition [9]: 56.9%
inhibition [10]: 2.45%

CCc1nn2ncccc2c1-c1ccnc(NC2CC2)n1
inhibition [1]: 7.72%
inhibition [2]: 0.04%
inhibition [3]: 1.83%
inhibition [4]: 1.32%
inhibition [5]: 2.12%
inhibition [6]: 0.78%
inhibition [7]: 3.12%
inhibition [8]: 2.82%
inhibition [9]: 6.75%
inhibition [10]: 3.02%

NS(=O)(=O)c1ccc(Nc2ncc(-c3ccccc3)o2)cc1
inhibition [1]: 88.6%
inhibition [2]: 0.49%
inhibition [3]: 2.25%
inhibition [4]: 14.9%
inhibition [5]: 58.7%
inhibition [6]: 9.24%
inhibition [7]: 52.5%
inhibition [8]: 1.77%
inhibition [9]: 6.21%
inhibition [10]: 4.12%

CNC(=O)c1cccc(C#Cc2cncnc2Nc2ccc(OCc3cccc(F)c3)c(Cl)c2)c1
inhibition [1]: 8.09%
inhibition [2]: 0.89%
inhibition [3]: 3.12%
inhibition [4]: 0.83%
inhibition [5]: 3.3%
inhibition [6]: 1.32%
inhibition [7]: 5.48%
inhibition [8]: 1.2%
inhibition [9]: 1.35%
inhibition [10]: 1.28%

CCCN(CCS(C)(=O)=O)Cc1ccc(-c2ccc3ncnc(Nc4ccc(OCc5cccc(F)c5)c(Cl)c4)c3c2)o1
inhibition [1]: 4.79%
inhibition [2]: 1.86%
inhibition [3]: 4.14%
inhibition [4]: 2.58%
inhibition [5]: 3.62%
inhibition [6]: 1.8%
inhibition [7]: 3.3%
inhibition [8]: 2.06%
inhibition [9]: 5.97%
inhibition [10]: 2.12%
